The results in this text go back to PubChem BioAssay (NCATS).

Assay [1] can be described thus: AP1 Signaling Pathway (AID 357).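 Also: ME-180 reporter cells stimulated with EGF at its EC50 level; % is scaled to controls: 0 for no effect and ±100 for the full control effect.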 Particulars: ME-180 AP-1-bla reporter, EGF-induced, beta-lactamase ratio, 5 h. The procedure, abridged:
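AP-1-bla ME-180 cells, Opti-MEM + 0.5% dialyzed FBS, plated overnight 37 °C. Cpd titration + EC50 EGF, 5 h 37 °C. CCF4 2.5 h RT; ex 405, em 460/530 ratio → %activity, AC50.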

Assay [2] has as its target Cytochrome P450 1A2 (Homo sapiens) (UniProt P05177). Description: p450-cyp1a2 (AID 410; calls by dose curve; also: potency is read from the fitted curve at half-maximal effect;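 as to activity change, negative = inhibition: -100% = full effect of reference inhibitor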). As to conditions: recombinant CYP1A2, luciferin-ME demethylation, luminescence; series mostly up to 57 µM. In a few lines:
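20nM CYP1A2, 100uM Luciferin-ME (=Km), 100mM KPO4; cpd 10 min RT; +NADPH regen, 60 min RT; stop/detect 20 min; luminescence. Normalized to furafylline 57 uM = full inhibition.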

Assay [3] in a line: NFAT Signaling Pathway (AID 444).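 Also: carbachol stimulus at about its EC50 of 1 µM final; % is scaled to controls: 0 for no effect and ±100 for the full control effect.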 Particulars: Jurkat NFAT-bla M1, carbachol, beta-lactamase ratio, 5 h. In a few lines:
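Read-out: CCF4 FRET ratio (460 nm/530 nm) after 1 h RT dye loading, used for %activity and AC50 from titration series. Cells: Jurkat NFAT-β-lactamase/M1 line, treated with compound plus 1 uM carbachol for 5 h, 37 °C.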

Assay [4] in a line: Stat Signaling Pathway (AID 446).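 Also: ME-180 cervical cancer cells given 40 pM IL-6 alongside compound; SIE-controlled beta-lactamase reporter measured as 460/530 nm FRET emission ratio; % is scaled to controls: 0 for no effect and ±100 for the full control effect.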 As to conditions: ME-180 (cervical carcinoma) SIE beta-lactamase reporter, IL-6 stimulated, 5 h. In a few lines: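 Compound effects on IL-6-induced STAT reporter activity were measured in ME-180 cells. After overnight culture, cells were co-treated with 40 pM IL-6 for 5 hrs before beta-lactamase substrate loading at room temperature.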
Assay [5] addresses Glucocorticoid receptor (Homo sapiens) (UniProt P04150). Nature of the assay: GR-GFP Redistribution (AID 450;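 active = compounds whose dose series gives a full or clear partial fitted curve of increased nuclear translocation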; also: potency is read from the fitted curve at half-maximal effect). Particulars: U2OS GR-GFP nuclear translocation, laser cytometry, 2 h.
Assay [6] shares this target. Nature of the assay: GR-EFC Redistribution (AID 451; calls by dose curve; also: potency is read from the fitted curve at half-maximal effect). Particulars: CHO-K1 GR-EFC translocation, beta-gal luminescence, 2 h. In a few lines:
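Translocation of GR-ED fusion to nuclear EA restores b-gal, read by luminescence after 1 h room-temperature detection. Engineered CHO-K1 biosensor cells, 1,000/well, exposed 2 h at 37 C to titrations up to 46 uM final.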

Assay [7] has as its target Mitogen-activated protein kinase 10 (Mus musculus) (UniProt Q61831). Description: JNK3 AlphaScreen Assay (AID 530).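 Also: kinase came from lysate of stimulated human HepG2 cells.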 Also: potency is read from the fitted curve at half-maximal effect.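 As to activity change, negative = inhibition: signal reports phosphorylation of biotinylated GST-cJun 1-79 at Ser73 with 10 µM ATP; % is scaled to controls: 0 for no effect and ±100 for the full control effect.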 Particulars: JNK3 lysate, c-Jun phosphorylation; series mostly up to 57.1 µM. In a few lines: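 Kinase buffer: 20 mM Tris-HCl pH 7.6, 10 mM MgCl2, 1 mM DTT, 0.1 mM Na3VO4, 0.01% Tween-20; ATP 10 uM. Substrate biotin-GST-cJun(1-79), enzyme from activated HepG2 lysates. Detection by Ser73 phospho-antibody AlphaScreen.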

Molecules are shown by their SMILES. Values joined by “and” are separate entries in the source; they are usually repeats but may differ in a detail not shown here. Equal entries are not always repeated. Values without a mark were called inactive. Inconclusive results are not listed. Active and inactive are the calls of the source. Unless noted, calls follow the shape of the dose curve; as a rule, active = well fitted curve in either direction with a large enough effect (not every such curve was filed as active); inconclusive = small, poorly fitted or top-dose-only effect, or another doubt; inactive = flat fitted curve, though single readings scatter.

Glucocorticoid receptor (Homo sapiens), sequence (P04150 whole entry, looked up): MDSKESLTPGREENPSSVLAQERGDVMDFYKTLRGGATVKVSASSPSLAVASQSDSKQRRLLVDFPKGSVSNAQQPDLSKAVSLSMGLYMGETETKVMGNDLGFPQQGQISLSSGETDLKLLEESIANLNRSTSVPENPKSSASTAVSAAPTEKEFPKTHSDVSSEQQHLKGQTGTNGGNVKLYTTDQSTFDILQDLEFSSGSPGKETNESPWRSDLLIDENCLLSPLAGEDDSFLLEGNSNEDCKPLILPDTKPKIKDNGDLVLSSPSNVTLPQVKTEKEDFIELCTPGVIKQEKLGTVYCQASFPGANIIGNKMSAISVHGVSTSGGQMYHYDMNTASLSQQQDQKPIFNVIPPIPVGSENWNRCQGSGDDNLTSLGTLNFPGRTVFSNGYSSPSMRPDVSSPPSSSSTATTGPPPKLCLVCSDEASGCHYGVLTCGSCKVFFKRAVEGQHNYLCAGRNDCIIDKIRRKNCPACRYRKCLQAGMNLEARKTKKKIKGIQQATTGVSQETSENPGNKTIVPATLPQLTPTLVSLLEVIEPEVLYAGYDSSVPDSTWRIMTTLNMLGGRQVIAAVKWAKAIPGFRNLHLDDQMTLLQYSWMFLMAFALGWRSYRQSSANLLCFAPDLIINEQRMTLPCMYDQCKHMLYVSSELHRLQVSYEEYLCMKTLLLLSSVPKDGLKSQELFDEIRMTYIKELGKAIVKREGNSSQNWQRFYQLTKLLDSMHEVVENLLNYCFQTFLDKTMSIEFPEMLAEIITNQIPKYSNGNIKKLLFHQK
Cytochrome P450 1A2 (Homo sapiens), sequence (P05177 whole entry, looked up): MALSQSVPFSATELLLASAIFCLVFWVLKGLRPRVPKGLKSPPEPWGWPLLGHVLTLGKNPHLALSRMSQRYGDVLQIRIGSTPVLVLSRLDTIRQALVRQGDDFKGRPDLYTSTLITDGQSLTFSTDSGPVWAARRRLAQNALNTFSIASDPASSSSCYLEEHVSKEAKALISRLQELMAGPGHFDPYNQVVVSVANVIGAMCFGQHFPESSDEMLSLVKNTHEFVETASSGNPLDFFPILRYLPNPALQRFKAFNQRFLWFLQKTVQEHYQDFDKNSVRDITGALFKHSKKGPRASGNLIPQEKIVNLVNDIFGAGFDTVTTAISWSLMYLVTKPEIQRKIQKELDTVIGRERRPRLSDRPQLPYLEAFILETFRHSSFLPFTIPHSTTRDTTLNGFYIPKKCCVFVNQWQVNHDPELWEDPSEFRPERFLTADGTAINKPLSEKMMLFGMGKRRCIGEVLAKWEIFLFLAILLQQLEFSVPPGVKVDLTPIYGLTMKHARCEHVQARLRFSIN

On to `COc1ccc2c(c1OC)C(=O)OC2[C@H]1c2c(cc3c(c2OC)OCO3)CCN1C` (some centres not stated), for which the activity change, negative = inhibition in assay [1] (at 17.2 µM (top of the series)) was -2.27%; in assay [1] (at 38 µM (top of the series)), -1.8%; in assay [3] (at 17.2 µM (top of the series)), -11.3%; in assay [3] (at 38 µM (top of the series)), -9.62%. Besides, the Potency entry in assay [2] and in assay [7] was “inactive” in each case. In addition, the activity, negative = inhibition in assay [4] (at 17.2 µM (top of the series)) is 4.57%; in assay [4] (at 38 µM (top of the series)), 2.78%. Further, the Potency in assay [5] is > 46 µM and > 20.6 µM; in assay [6], > 46 µM and > 20.6 µM.
`O=C(O)C=Cc1ccc(Cn2ccnc2)cc1`: the Potency in assay [5] and in assay [6] was greater than 46 µM throughout. Also, the Potency entry in assay [7] was “inactive”.
In the case of `CC(Oc1ccc(O)cc1)(P(=O)(O)O)P(=O)(O)O`, the Potency entry in assay [2] is “inactive”. The Potency in assay [5] and in assay [6] was greater than 46 µM throughout.
Consider `O=c1c(O)c(-c2ccc(O)c(O)c2)oc2cc(O)ccc12`, for which the Potency was 1.58 µM (active) and 2.51 µM (active) in assay [2]; greater than 46 µM in assay [5]; greater than 46 µM in assay [6]; 12.6 µM (active) in assay [7].
For `Nc1nc2c(c(=O)[nH]1)N(C=O)[C@H](CNc1ccc(C(=O)N[C@@H](CCC(=O)O)C(=O)O)cc1)CN2`, the activity change, negative = inhibition in assay [1] (at 17.2 µM (top of the series)) was -9.84%; in assay [3] (at 17.2 µM (top of the series)), 4.7%. Further, the Potency result in assay [2] and in assay [7] was “inactive” each time. In assay [4] (at 17.2 µM (top of the series)), the activity, negative = inhibition is 7.59%. Further, the Potency in assay [5] and in assay [6] was greater than 20.6 µM each time.
With `c1coc(CNc2ncnc3nc[nH]c23)c1`, the activity change, negative = inhibition in assay [1] (at 17.2 µM (top of the series)) was 2.59%; in assay [3] (at 17.2 µM (top of the series)) it was 1.53%. Besides, the activity, negative = inhibition in assay [4] (at 17.2 µM (top of the series)) is -16.6%. Further, the Potency in assay [5] is > 20.6 µM and > 46 µM; in assay [6], > 20.6 µM and > 46 µM. The Potency entry in assay [7] is “inactive”.
Consider `COc1cc2c(cc1O)CCC1C2CC[C@@]2(C)C1CC[C@@H]2O` (some centres not stated), for which the Potency in assay [5] and in assay [6] was greater than 46 µM each time.
In the case of `COc1cc2c(cc1OC)[C@@H]1C(=O)c3ccc4c(c3O[C@@H]1CO2)C=CC(C)(C)O4`, the figures for the Potency in assay [2], in assay [5] and in assay [6] were 15.8 µM (active), greater than 46 µM and greater than 46 µM, respectively.
As for `CCN1CCN(C(=O)N[C@H](C(=O)N[C@@H]2C(=O)N3C(C(=O)O)=C(CSc4nnnn4C)CS[C@@H]23)c2ccc(O)cc2)C(=O)C1=O`, the activity change, negative = inhibition in assay [1] (at 17.2 µM (top of the series)) is 6.77%; in assay [3] (at 17.2 µM (top of the series)), 3.22%. Also, the Potency entry in assay [2] and in assay [7] was “inactive” in each case. Besides, the activity, negative = inhibition in assay [4] (at 17.2 µM (top of the series)) is 8%.
For `CN(N=O)C(=O)N[C@H]1C(O)OC(CO)[C@@H](O)[C@H]1O` (some centres not stated), the Potency entry in assay [2] and in assay [7] was “inactive” in each case. Moreover, the Potency in assay [5] and in assay [6] was greater than 46 µM in each case.
